# From PubChem
# Marburg entry inh: blocks Marburg virus binding to or entry into cells | Marburg virus pseudotyped entry inhibition, cell reporter | Potency, µM (top dose mostly 37.8 µM), for the others: at the top dose activity change, negative = inhibition, usual class: inhibitors | 300,000 compounds, 1.8% hits; calls by dose curve; tested in HEK293 cells
# FMDV inh: antivirals against foot and mouth disease virus. AID 1159524. 410,000 compounds, 1.2% hits. Potency, µM (series often up to 57.9 µM), for the others: at the highest dose activity change, negative = inhibition, most hits filed as inhibitors. FMDV antiviral cell-based qHTS; calls by dose curve; tested in HEK293T cells; further: read-out not given here; nearly all actives have a fitted effect of over 45% in size
# Vaccinia Venus: inhibitors of vaccinia virus (Venus reporter); Vaccinia virus Venus reporter expression, fluorescence; Potency, µM (doses to about 36.5 µM), for the others: at the top dose activity change, negative = inhibition, hits mostly inhibitors; 330,000 compounds, 0.46% hits; AID 720580; calls by dose curve; tested in A549 cells; further: nearly all actives have a fitted effect of over 30% in size
# Sm TGR block: blocks Schistosoma mansoni thioredoxin glutathione reductase | Q962Y6 | purified TGR, DTNB reduction, TNB absorbance 405 nm | Potency, µM (series often up to 114 µM), inactives show at the top dose activity change, negative = inhibition, hits mostly inhibitors | 360,000 compounds, 3% hits | AID 485364; active means well fitted inhibition curve with a large enough effect; inconclusive means small, poorly fitted or top-dose-only effect; inactive means no such curve, though single readings can be large or run the other way; further: nearly all actives have a fitted effect of over 60% in size
#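 Kinetic colorimetric format: TGR-catalysed, NADPH-driven DTNB reduction monitored via TNB absorbance. Enzyme dispensed at 20 nM; compound exposure 15 min at room temperature before reaction start.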
# Lassa entry inh: blocks Lassa virus binding to or entry into cells. AID 540256. Potency, µM (highest dose often 37.9 µM), without a hit: top-dose activity change, negative = inhibition, usual class: inhibitors. 300,000 compounds, 1.2% hits. Lassa virus pseudotype entry inhibition, cell reporter; calls by dose curve; tested in HEK293 cells; further: nearly all actives have a fitted effect of over 50% in size
# Vaccinia mCherry: inhibitors of vaccinia virus infection (mCherry reporter signal). Vaccinia virus mCherry reporter infection, fluorescence. Potency, µM (top dose mostly 36.5 µM), without a hit: at the top dose activity change, negative = inhibition, most hits filed as inhibitors. 310,000 compounds, 0.63% hits; calls by dose curve; tested in A549 cells; further: nearly all actives have a fitted effect of over 35% in size
# * hit, by the source's call; i = inactive; ? = inconclusive; nt = not tested or not shown; [ ] = remark or other dose. This is a sample that favours compounds with a hit; in the whole collection about 5.4% have one here. On the % scale 0 is the no-effect control and ±100 the full control effect; potency means the concentration at half of the fitted maximal effect.
SMILES,Marburg entry inh,FMDV inh,Vaccinia Venus,Sm TGR block,Lassa entry inh,Vaccinia mCherry
COc1ccc(C2C=C(c3ccc(C)cc3)Nc3ncnn32)cc1 (stereo not drawn),?,0%,-26%,28µM*,?,nt
Clc1ccc2c(c1)[C@H]1OCC[C@H]1[C@@H](c1ccco1)N2,nt,30%,-13%,40µM*,nt,-16%
CCOC(=O)[C@@]1([C@@H](NC(=O)OC)c2ccccc2)CCCC1=O,12%[14.2 µM],nt,nt,nt,nt,nt
CCN(c1ccccc1)S(=O)(=O)c1cc(NC(=O)CN2CCN(C)CC2)ccc1Cl,?,-25%,-3%,nt,-30%[46.1 µM],-14%
COc1ccccc1NC(=O)c1ncoc1-c1ccco1,nt,29%,9%,-3%,-17%[46.1 µM],5%
O=C(Nc1ncccc1O)c1cccc(S(=O)(=O)N2CCN(c3ccc(F)cc3)CC2)c1,-1%,-20%,-19%,1%,-2%,-19%
O=C(NCC(c1ccco1)S(=O)(=O)c1cccs1)c1ccc(C(F)(F)F)cc1 (stereo not drawn),nt,4%,-7%,4.5µM*,-18%[46.1 µM],-6%
COc1ccc(Nc2nc(N)nc(CSC(=S)N3CCCCC3C)n2)cc1 (stereo not drawn),?,-25%,?,5%,7.1µM*,-21%
O=C(Cn1c(=O)n(Cc2ccco2)c(=O)c2cccnc21)Nc1ccccc1F,14%[46.1 µM],-22%,0%,1%,nt,-8%
Cc1ccc(C(=O)NCCc2nnc3n2CCN(Cc2ccnc4ccccc24)CC3)c(C)c1,nt,-7%,-14%,nt,nt,-13%
NC(=O)c1c(NC(=O)C2CC=CCC2C(=O)O)sc2c1CCCCC2 (stereo not drawn),?,7%,4%,50µM*,1%[46.1 µM],-6%
CCN(c1ncnc2c1cnn2-c1cc(Cl)ccc1C)C1CCCCC1,nt,?,-13%,0%,-25%[46.1 µM],-9%
Cc1ccc(-c2cnc(C3CC3)o2)cc1S(=O)(=O)Nc1ccc(F)cc1Cl,nt,47%,-5%,-3%,9%[46.1 µM],-17%
CC(OC(=O)/C=C/c1ccco1)C(=O)NC1CCCCC1 (stereo not drawn),nt,-3%,-20%,nt,nt,-6%
O=C(NN=C1C[C@@H](O)[C@H](O)[C@H]2[C@@H]3C(=O)N(c4cccc(Oc5ccccc5)c4)C(=O)[C@@H]3CC[C@H]12)OCc1ccccc1,4%[14.2 µM],nt,nt,nt,?,nt
CC(C)N1CCC1(C)C(=O)Nc1cccc2ccccc12 (stereo not drawn),nt,22µM*,-3%,nt,nt,-29%
CC(=O)c1ccc(F)c(-c2cc(C)cc3c2OC(CNC(=O)c2ccnn2C)C3)c1 (stereo not drawn),nt,-10%,?,nt,nt,-12%
C[C@H]1N[S+](=O)([O-])c2ccc(Br)cc2O[C@@H]1c1ccccc1,nt,nt,nt,nt,-12%[46.1 µM],nt
Cc1cccc(-c2nc3scc(CCNC(=O)c4ccc(Br)o4)n3n2)c1,nt,-9%,-3%,2%,-5%[46.1 µM],-6%
CC1(C)CC(=O)C2=C(C1)N(c1ccccc1)C(=O)C(C(=O)OCc1ccccc1)C2 (stereo not drawn),nt,-23%,6%,nt,nt,-29%
CCc1ccc(NC(=O)c2cc(=O)c3ccc(C)c(C)c3o2)cc1,?,-13%,-28%,-6%,0%[46.1 µM],i
COC(=O)C1CCN(Cc2ccc3c(c2)CN(C(=O)c2cc(C4CC4)on2)CCO3)CC1,nt,-15%,9%,nt,nt,-3%
N=NC(=O)c1ccccc1Nc1c(O)[nH]c2ccccc12,?,?,?,nt,6.3µM*,-7%
O=C(CN1C(=O)C2(SCC(=O)N2c2ccc(F)c(F)c2)c2ccccc21)Nc1ccccc1F (stereo not drawn),nt,-16%,-2%,6%,3%[46.1 µM],-3%
COc1ccc(CNC(=O)CCC(=O)N2CC3CCCN3c3ccccc32)cc1 (stereo not drawn),nt,8%,-15%,2%,-4%[46.1 µM],-22%
SMILES,Marburg entry inh,FMDV inh,Vaccinia Venus,Sm TGR block,Lassa entry inh,Vaccinia mCherry
CN1c2ccccc2[C@@]2(O)C(=O)[C@@]1(C)[C@@H]1C=CCC[C@H]12,29%[14.2 µM],nt,nt,nt,nt,nt
C[C@@H]1O[C@@H](O[C@H]2C[C@@H](O)[C@]3(CO)[C@@H]4C(CC[C@]3(O)C2)[C@@]2(O)CC[C@H]([C@@H]3COC(=O)C3)[C@@]2(C)C[C@H]4O)[C@H](O)[C@H](O)[C@H]1O (stereo partly drawn),0.82µM*,nt,nt,nt,2.3µM*,nt
CCN(CC)CCNC(=O)C(Cl)=C1C(Cl)=C(Cl)C(Cl)=C1Cl,?,22µM*,0.79µM*,nt,?,2µM*
Cc1occc1C(=O)N/N=C/C(Br)=C\c1ccccc1,?,?,-22%,-21%,13µM*,-10%
COc1ccc(-c2nc(CS(=O)CC(=O)NC3CCCCC3)c(C)o2)cc1 (stereo not drawn),nt,41%,nt,?,nt,nt
COc1cc(OC)c(OC)cc1CN1CCc2nc(N3CCN(c4ccccc4F)CC3)ncc2C1,nt,11µM*,?,-5%,-2%[46.1 µM],?
COc1ccc2c(C)c(CC(=O)NCc3ccccc3Cl)c(=O)oc2c1OC,?,3%,-1%,1%,-2%[46.1 µM],-3%
O=C1OC2(c3ccccc31)c1cc(I)c(O)c(I)c1Oc1c2cc(I)c(O)c1I,nt,nt,nt,0.89µM*,nt,nt
CN(C)C(=O)c1cccc(-c2cnc3c(NC=O)cc(-c4cccc(C(F)(F)F)c4)cn23)c1,nt,32µM*,?,nt,nt,?
Nc1nnnn1/N=C/C(Br)=C/c1ccccc1,5µM*,14µM*,?,0%,?,?
CCN1CCN(C(=O)/C=C/c2ccc(C(C)C)cc2)CC1,?,32%,-11%,nt,-1%[46.1 µM],-7%
CCCNC(=O)OCc1cccnc1Sc1ccc(C)cc1,?,46%,4%,4%,10µM*,-3%
O=C(CSCc1nc2ccccc2[nH]1)N1CCN(c2cccc(Cl)c2)CC1,?,35µM*,nt,-3%,-28%,nt
Cc1cc(-n2c(C)nc3ccccc3c2=O)ccc1NC(=O)c1cccc([N+](=O)[O-])c1,nt,-25%,0%,16%,15%[46.1 µM],-14%
O=C(CSc1ccccc1Cl)c1ccco1,12%,16%,-7%,45µM*,?,nt
Cc1c(NC(=S)NC(=O)c2ccc(-c3ccc(Cl)cc3)o2)cccc1C(=O)O,?,26%,-9%,13µM*,15%[46.1 µM],i
COc1ccc(-n2c(C)cc(C3=NNC(=NC4CC4)SC3)c2C)cc1,?,-37%,-5%,-11%,?,-6%
O=C(c1ccccc1)[C@@H]1[C@@H]2C(=O)N(c3ccc(F)cc3)C(=O)[C@@H]2C2CCCN21 (stereo partly drawn),nt,-16%,nt,?,nt,nt
COCCN1C(=O)c2oc3ccccc3c(=O)c2C1c1ccc(C(=O)OC)cc1 (stereo not drawn),0%,3%,-11%,0%,nt,-21%
Cc1ccc(C)c(-n2c(-c3ccc(Br)cc3)csc2=NC(=O)c2ccccc2F)c1,1.3µM*,-22%,-10%,16%,?,-10%
O=C(/C=C/c1ccco1)Nc1ccc2c(c1)OCO2,?,5%,-7%,14µM*,?,0%
COc1cccc(C(=O)NCC2Cc3cccc(-c4cccnc4)c3O2)c1 (stereo not drawn),nt,23%,-13%,nt,nt,-10%
O=C(CNC(=O)C1CCCCC1)OCC(=O)c1ccc(C2CCCCC2)cc1,nt,nt,-6%,nt,nt,30%
CC1=CC[C@@H](COc2ccccc2)O[C@@]2(C1)C(=O)N(Cc1ccc(Br)cc1)c1ccccc12,25%[14.2 µM],nt,nt,nt,nt,nt
O=C(N/N=C/c1ccc[nH]1)c1ccc(COc2cccc3cccnc23)cc1,?,8.9µM*,?,0%,?,1.6µM*
